These compounds were tested on TNK2. Details: concentration: 1 μM, replicates: in singlicate; n = 1.
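Note: KINOMEscan kinase panel screen.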

Row | Structure (SMILES) | %Inh
1 | CS(=O)(=O)c1ccc(-c2c(-c3ncn[nH]3)sc(N3CCOCC3)c2C#N)cc1 | 17%
2 | CCn1c(-c2cccnc2O)nc2cnccc21 [SB-736715] | 0%
3 | Cc1cc(-c2ccc3c(c2)CC[C@@H](N[C@@H](C)c2ccccc2)C3)cnc1N.Cl [GW412617] | 12%
4 | COc1ccccc1CNC(=O)c1cc(C(=O)c2ccccc2C)c[nH]1 [GSK364507] | 17%
5 | Cc1cccc(-c2nc(-c3ccc(S(C)(=O)=O)cc3)sc2-c2ccnc(NCCc3ccccc3)c2)c1 | 0%
6 | CC(=O)Nc1nc2cnc(Nc3cc(NC(=O)c4cccc(CCC#N)c4)ccc3C)nc2s1 | 9%
7 | Cc1cccc(-c2nc(C)cc(Nc3ccncc3)n2)n1 [GSK257997] | 28%
8 | CS(=O)(=O)c1ccc(-c2nc3n(c2-c2ccncc2)CCC3)cc1 [SKF-105942] | 42%
9 | Cl.c1ccc(-c2n[nH]cc2-c2ccnc(-c3ccc(CN4CCOCC4)cc3)c2)nc1 [GW776245] | 0%
10 | Nc1ncnc2[nH]c(-c3ccccc3)nc12 [AH5015] | 24%
11 | O=C(O)COc1ncnc2cc(-c3ccc4[nH]ncc4c3)sc12 | 0%
12 | COc1cc2ncn(-c3cc(OCC4CCCO4)c(C(N)=O)s3)c2cc1OC (stereo not shown) [GSK204607] | 17%
13 | Cc1ccc(NC(=O)Nc2cc(C(C)(C)C)nn2-c2ccccc2)cc1 [GSK1014915] | 15%
14 | Cc1cccc(-c2nc(Nc3ccc4[nH]ncc4c3)c3ccccc3n2)n1 [GW857175] | 10%
15 | CC(C)(C)c1ccc(C(=O)Nc2cn3cc(Cl)ccc3n2)cc1 | 2%
16 | Cn1cncc1-c1ccc2ncnc(Nc3ccc(OCc4ccccc4)cc3)c2c1 [GW320571] | 29%
17 | O=C(Nc1n[nH]c2nc(-c3nccs3)c(Br)cc12)C1CC1 [SB-742251] | 16%
18 | CN1C(=O)C(Nc2ccc(Cl)c(C(=O)O)c2)=C(c2ccc(Cl)cc2)C1=O [SB-404290] | 0%

Row | Structure (SMILES) | %Inh
19 | Cc1cc(N2Cc3ccccc3C2)nc(Nc2ccc(S(=O)(=O)N3CCOCC3)cc2)n1.Cl [GSK1669917] | 7%
20 | CN(C)CCN(C)C(=O)c1cc(-c2ccncc2)c(-c2ccc(Cl)c(O)c2)o1.Cl.Cl [SB-710397] | 0%
21 | Cc1csc(-c2nc(Nc3ccncc3)c3ccccc3n2)n1 [GW869640] | 0%
22 | Cc1ccc(NC(=O)Nc2cccc(Cl)c2)cc1-c1ccc(C(=O)Nc2ccncc2)cc1 [GSK1398468] | 12%
23 | O=C(Nc1n[nH]c2cc(-c3cccc(F)c3F)ccc12)C1CC1 [SB-733894] | 2%
24 | O=C(Nc1ccccc1)Nc1cccc(Oc2ccc3nccn3n2)c1 | 0%
25 | Cl.O=C(Nc1cccc(-c2nn3ncccc3c2-c2ccnc(Nc3cccnc3)n2)c1)c1c(F)cccc1F [GSK312879] | 13%
26 | O=C(Nc1n[nH]c2nc(-c3nccs3)c(Br)cc12)C1CCCC1 [SB-742609] | 4%
27 | COc1cc(Nc2nccc(N3CCC(NC(=O)Nc4cc(C)ccc4C)C3)n2)cc(OC)c1OC (stereo not shown) [GSK1379762] | 15%
28 | COc1cc2nccc(Nc3ccc(NC(=O)c4ccc(C)cc4)c(O)c3)c2cc1OC.Cl [GW440132] | 48%
29 | O=C(Nc1ccc2c(c1)OCO2)NC1CCN(c2ccnc(Nc3ccc(F)cc3)n2)C1 (stereo not shown) [GSK1379724] | 10%
30 | O=C1NC(=O)C(N2CCc3ccccc32)=C1c1ccccc1Cl [SB-373598] | 11%
31 | Fc1cccc(COc2nnc(-c3ccc4c(c3)CCO4)o2)c1 | 0%
32 | Cc1cccc(-c2nc(Nc3cccc(C(N)=O)c3)c3ccccc3n2)n1 [GW876019] | 15%
33 | Cc1c(O)cccc1Nc1ccnc2ccc(C(F)(F)F)cc12.Cl [GW466413] | 17%
34 | COc1ccc(Nc2nccc(-c3cccc(NC(=O)c4cc5cc(F)ccc5[nH]4)c3)n2)cc1 [GSK1229782] | 16%
35 | Cc1cc(NCC(c2ccccc2)c2ccccc2)nc(NCc2ccc(C(F)(F)F)cc2)n1 [GW497681] | 0%

The compounds below were run on TNNI3K. Details: concentration: 1 μM, replicates: in singlicate; n = 1.

Row | Structure (SMILES) | %Inh
36 | CS(=O)(=O)c1ccc(-c2c(-c3ncn[nH]3)sc(N3CCOCC3)c2C#N)cc1 | 0%
37 | CCn1c(-c2cccnc2O)nc2cnccc21 [SB-736715] | 0%
38 | Cc1cc(-c2ccc3c(c2)CC[C@@H](N[C@@H](C)c2ccccc2)C3)cnc1N.Cl [GW412617] | 27%
39 | COc1ccccc1CNC(=O)c1cc(C(=O)c2ccccc2C)c[nH]1 [GSK364507] | 0%
40 | Cc1cccc(-c2nc(-c3ccc(S(C)(=O)=O)cc3)sc2-c2ccnc(NCCc3ccccc3)c2)c1 | 0%
41 | CC(=O)Nc1nc2cnc(Nc3cc(NC(=O)c4cccc(CCC#N)c4)ccc3C)nc2s1 | 7%
42 | Cc1cccc(-c2nc(C)cc(Nc3ccncc3)n2)n1 [GSK257997] | 0%
43 | CS(=O)(=O)c1ccc(-c2nc3n(c2-c2ccncc2)CCC3)cc1 [SKF-105942] | 19%
44 | Cl.c1ccc(-c2n[nH]cc2-c2ccnc(-c3ccc(CN4CCOCC4)cc3)c2)nc1 [GW776245] | 0%
45 | Nc1ncnc2[nH]c(-c3ccccc3)nc12 [AH5015] | 11%
46 | O=C(O)COc1ncnc2cc(-c3ccc4[nH]ncc4c3)sc12 | 0%
47 | COc1cc2ncn(-c3cc(OCC4CCCO4)c(C(N)=O)s3)c2cc1OC (stereo not shown) [GSK204607] | 0%
48 | Cc1ccc(NC(=O)Nc2cc(C(C)(C)C)nn2-c2ccccc2)cc1 [GSK1014915] | 21%
49 | Cc1cccc(-c2nc(Nc3ccc4[nH]ncc4c3)c3ccccc3n2)n1 [GW857175] | 0%
50 | CC(C)(C)c1ccc(C(=O)Nc2cn3cc(Cl)ccc3n2)cc1 | 0%
51 | Cn1cncc1-c1ccc2ncnc(Nc3ccc(OCc4ccccc4)cc3)c2c1 [GW320571] | 23%
52 | O=C(Nc1n[nH]c2nc(-c3nccs3)c(Br)cc12)C1CC1 [SB-742251] | 4%
53 | CN1C(=O)C(Nc2ccc(Cl)c(C(=O)O)c2)=C(c2ccc(Cl)cc2)C1=O [SB-404290] | 0%

Row | Structure (SMILES) | %Inh
54 | Cc1cc(N2Cc3ccccc3C2)nc(Nc2ccc(S(=O)(=O)N3CCOCC3)cc2)n1.Cl [GSK1669917] | 0%
55 | CN(C)CCN(C)C(=O)c1cc(-c2ccncc2)c(-c2ccc(Cl)c(O)c2)o1.Cl.Cl [SB-710397] | 17%
56 | Cc1csc(-c2nc(Nc3ccncc3)c3ccccc3n2)n1 [GW869640] | 18%
57 | Cc1ccc(NC(=O)Nc2cccc(Cl)c2)cc1-c1ccc(C(=O)Nc2ccncc2)cc1 [GSK1398468] | 64%
58 | O=C(Nc1n[nH]c2cc(-c3cccc(F)c3F)ccc12)C1CC1 [SB-733894] | 0%
59 | O=C(Nc1ccccc1)Nc1cccc(Oc2ccc3nccn3n2)c1 | 0%
60 | Cl.O=C(Nc1cccc(-c2nn3ncccc3c2-c2ccnc(Nc3cccnc3)n2)c1)c1c(F)cccc1F [GSK312879] | 0%
61 | O=C(Nc1n[nH]c2nc(-c3nccs3)c(Br)cc12)C1CCCC1 [SB-742609] | 6%
62 | COc1cc(Nc2nccc(N3CCC(NC(=O)Nc4cc(C)ccc4C)C3)n2)cc(OC)c1OC (stereo not shown) [GSK1379762] | 0%
63 | COc1cc2nccc(Nc3ccc(NC(=O)c4ccc(C)cc4)c(O)c3)c2cc1OC.Cl [GW440132] | 4%
64 | O=C(Nc1ccc2c(c1)OCO2)NC1CCN(c2ccnc(Nc3ccc(F)cc3)n2)C1 (stereo not shown) [GSK1379724] | 0%
65 | O=C1NC(=O)C(N2CCc3ccccc32)=C1c1ccccc1Cl [SB-373598] | 4%
66 | Fc1cccc(COc2nnc(-c3ccc4c(c3)CCO4)o2)c1 | 0%
67 | Cc1cccc(-c2nc(Nc3cccc(C(N)=O)c3)c3ccccc3n2)n1 [GW876019] | 0%
68 | Cc1c(O)cccc1Nc1ccnc2ccc(C(F)(F)F)cc12.Cl [GW466413] | 0%
69 | COc1ccc(Nc2nccc(-c3cccc(NC(=O)c4cc5cc(F)ccc5[nH]4)c3)n2)cc1 [GSK1229782] | 0%
70 | Cc1cc(NCC(c2ccccc2)c2ccccc2)nc(NCc2ccc(C(F)(F)F)cc2)n1 [GW497681] | 0%

Source: paper PMC5540273 (PLoS ONE, 2017)
